This is a sample that favours compounds with a hit; in the whole collection about 4% have one here.
tim10-1 inh = growth inhibitors of tim10-1 mutant yeast; actives 2.2% (n = 330,000); inhibition, % at 20 µM; S. cerevisiae tim10-1 ts strain growth, BacTiter-Glo, 24 h;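 active = inhibition of at least 40%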;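 note: mutant grown at 25 °C; 0% = DMSO wells with yeast and 100% = wells holding no yeast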
tim23-1 inh = tim23-1 yeast growth inhibition | S. cerevisiae tim23-1 growth, BacTiter-Glo luminescence, 24 h | inhibition, % at 20 µM | actives 1.3% (n = 330,000) | AID 463212;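 active = growth inhibition of the mutant yeast at or above 50%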;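 note: temperature-sensitive mutant grown at 25 °C; plate controls were DMSO-treated mutant yeast for no effect and medium wells lacking yeast for full effect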
NALP3 yeast inh = NALP3 inhibition in yeast | actives 0.39% (n = 330,000) | Yeast reconstituted NLRP3/ASC/caspase-1, beta-gal luminescence, 24 h | inhibition, % at 10 µM;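 active = inhibition of 50% or more; inactive = inhibition below 50%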;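 note: plate controls were induced DMSO wells for no effect and uninduced yeast grown without galactose for full effect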
NALP1 yeast inh = NALP1 inhibition; AID 2071; S. cerevisiae NALP1/ASC/caspase-1 growth, X-gal OD620, 72 h; actives 0.61% (n = 280,000); inhibition, % at 10 µM; in the data active = inhibition mostly above about 24%, no sharp cut-off; inactive = mostly below about 32%
TIM10 inh = inhibits growth of TIM10 yeast strain; actives 1.4% (n = 330,000); inhibition, % at 10 µM; S. cerevisiae TIM10 strain growth, BacTiter-Glo luminescence, 24 h; AID 463195;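 active = inhibition of 40% or more at the single tested concentration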;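 note: wild-type TIM10 isogenic control strain grown at permissive 25 °C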
tim10-1 confirm = tim10-1 yeast growth inhibition, confirmed. shares compounds with tim10-1 inh. S. cerevisiae tim10-1 ts strain growth, BacTiter-Glo, 24 h. inhibition, % at 20 µM. actives 56% (n = 7,400). AID 463213;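 active = inhibition of yeast growth at or above a set limit in either of two repeat tests at 20 µM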;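 note: tim10-1 mutant grown at permissive 25 °C to find synthetic lethal compounds; 0% = DMSO yeast wells and 100% = medium wells without yeast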
tim10 confirm = confirmation of TIM10 yeast growth inhibitors; actives 63% (n = 4,600); S. cerevisiae tim10 strain growth, BacTiter-Glo luminescence, 24 h; shares compounds with TIM10 inh; inhibition, % at 10 µM;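 active = inhibition of yeast growth at or above a set limit in either of two replicates at 10 µM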;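 note: this counterscreen used the strain with wild-type TIM10; 0% = yeast with DMSO and 100% = medium wells lacking yeast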
tim23-1 confirm = tim23-1 yeast growth inhibition, confirmed; shares compounds with tim23-1 inh; inhibition, % at 20 µM; actives 83% (n = 4,400); S. cerevisiae tim23-1 growth, BacTiter-Glo luminescence, 24 h;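 active = inhibition above about 39% in either of two replicate wells at 20 µM, limit read from the data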;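 note: temperature-sensitive tim23-1 mutant grown at 25 °C; 0% = DMSO wells with yeast and 100% = medium wells without yeast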
Numbers without * were called inactive; x = no result given.

SMILES | tim10-1 inh | tim23-1 inh | NALP3 yeast inh | NALP1 yeast inh | TIM10 inh | tim10-1 confirm | tim10 confirm | tim23-1 confirm
COC(=O)c1c(NC(=O)c2ccco2)sc(C)c1C | 21 | 5 | 14 | 9 | 4 | x | x | x
COc1ccc(C(=O)O/N=C(\N)c2ccccc2)c(OC)c1 | 76* | 60* | 12 | 26 | 70* | 72* | 67* | 87*
Cc1nc(N2CCN(Cc3ccc(Cl)cc3)CC2)c2oc3ccccc3c2n1 | 53* | 54* | -2 | 33 | 42* | 36* | 49* | 43*
COc1cc(/C=C2\N=C(c3c(-c4ccccc4)noc3C)OC2=O)ccc1OC(C)=O | 35 | 29 | 3 | 10 | 39 | x | x | x
FC(F)(F)c1nnc2ccc(N3CCCCCC3)nn12 | 41* | 50* | -17 | 18 | 18 | 25 | x | 33
N/C(Cc1ccc([N+](=O)[O-])cc1)=N\OC(=O)c1ccc(Br)o1 | 85* | 60* | 14 | 9 | 64* | 81* | 11 | 44*
Nc1ccc(C(=O)N/N=C/c2cccc(Oc3ccccc3)c2)cc1 | -2 | 36 | 19 | 10 | -2 | x | x | x
COc1cc(/C=C/C(=O)c2ccccc2O)cc(OC)c1OC | 53* | 62* | 25 | 10 | 37 | 43* | x | 55*
Oc1ccc2ccccc2c1CNc1ccc(Br)cn1 | 46* | 61* | 24 | -13 | 37 | 63* | x | 68*
Cc1c(C=O)c2ccccn2c1C(=O)c1ccc(Cl)c([N+](=O)[O-])c1 | -17 | -6 | 19 | -9 | 1 | x | x | x
CCCCCCCCCCC[N+](C)(C)CC/C=C1/c2ccccc2Sc2ccc(Cl)cc21 | 98* | 89* | 14 | 14 | 82* | 97* | 82* | 94*
CC(=O)Oc1c(Cl)c(N2CCOCC2)c(OC(C)=O)c2ccccc12 | 49* | 53* | -22 | 15 | 39 | 41* | x | 41*
Cn1c(=O)c2c(nc(SCCN3CCOCC3)n2Cc2ccccc2Cl)n(C)c1=O | 27 | 31 | -1 | -76 | 10 | x | x | x
Cc1ccc(C=C2C(Cl)=C(Cl)C(Cl)=C2Cl)cc1 | 64* | 74* | -7 | 7 | 64* | 78* | 78* | 53*
N#C/C(=C\c1cccc(NC(=O)c2ccccc2Cl)c1)C(=O)NCCc1ccccc1 | 66* | 60* | 8 | 30 | 57* | 61* | 4 | 57*
O=C(NNC(=O)c1ccc(O)c(Cl)c1)c1cccc(S(=O)(=O)N2CCOCC2)c1 | 12 | 6 | -2 | x | -5 | x | x | x
Oc1cc2c(cc1C(c1ccc(Cl)c(Cl)c1)N1CCCC1)OCO2 (stereo not given) | 50* | 63* | 27 | 17 | 33 | 39* | x | 45*
CCOc1cc(CNCc2ccncc2)cc(Cl)c1OC | 12 | 9 | 8 | 12 | -2 | x | x | x
COc1cc(C(=S)N2CCOCC2)cc(OC)c1OC(=O)c1ccccc1[N+](=O)[O-] | 22 | 22 | 21 | 4 | 12 | x | x | x
COc1ccc(S(=O)(=O)Nc2ccc3c(c2)C(=O)N([C@H](C)CO)C[C@H](C)[C@@H](CN(C)C(=O)Nc2ccccc2)O3)cc1 | -5 | -5 | 20 | x | -2 | x | x | x
COc1ccccc1C(=O)O/N=C(\N)c1ccccc1Cl | 41* | 52* | 7 | 31 | 35 | 40* | x | 32
CCCCn1c(N)c(N(CC(C)C)C(=O)CSc2nnc(C)n2-c2ccc(OC)cc2)c(=O)[nH]c1=O | 5 | 13 | 24 | x | 12 | x | x | x
COc1ccc(OC)c(NC(=O)c2ccccc2OC(C)=O)c1 | 62* | 54* | 31 | x | 21 | 32* | x | 50*
O=C(O)c1cnc(-c2ccccc2)nc1Sc1ccc(Cl)cc1Cl | 53* | 51* | 2 | 4 | 13 | 15 | x | -44
O=[N+]([O-])c1c(C(Cl)Cl)nn(-c2ccc(Cl)cc2)c1N1CCCCC1 | 44* | 64* | 8 | 23 | 56* | 62* | 41* | 67*
SMILES | tim10-1 inh | tim23-1 inh | NALP3 yeast inh | NALP1 yeast inh | TIM10 inh | tim10-1 confirm | tim10 confirm | tim23-1 confirm
O=C(Nc1ccccc1)c1nnsc1S(=O)c1ccc(Cl)cc1 (stereo not given) | 92* | 56* | 41 | -1 | 94* | 92* | 98* | 98*
C[C@@H](CSc1ccccc1)CN1CC[C@H](NC(=O)OCc2ccccc2)CCC1=O | 31 | 26 | 17 | 6 | 23 | x | x | x
N#C/C(=C\c1ccc(F)c(F)c1)C(=O)NC1CCCCC1 | 52* | 68* | 3 | 60* | 65* | 65* | 78* | 59*
COc1ccccc1CNS(=O)(=O)c1ccc2c(c1)NC(=O)C(C)S2 (stereo not given) | 25 | 7 | 3 | 21 | -6 | x | x | x
Cc1ccc2ccccc2c1NC(=O)c1ccco1 | 8 | 11 | 9 | 19 | 7 | x | x | x
Oc1ccccc1-c1cc(-c2ccccc2Cl)[nH]n1 | 73* | 76* | 6 | 17 | 64* | 53* | 58* | 12
Cc1ccc([C@H]2C(C(=O)O)=CC[C@@H](c3ccc(C)cc3)N2S(=O)(=O)c2ccc(C)cc2)cc1 | 18 | 35 | -2 | x | 16 | x | x | x
CC(=O)Nc1ccc(Nc2c([N+](=O)[O-])c(=O)n(-c3ccccc3)c3ccccc23)cc1 | 15 | -26 | 0 | 5 | -18 | x | x | x
CCN(CC)S(=O)(=O)c1ccc(N2CCCC2)c(NC(=O)Cc2c(F)cccc2Cl)c1 | -8 | 0 | 19 | 12 | 6 | x | x | x
CCCOc1ccc(C(=O)C(c2ccccc2)N2CCOCC2)cc1 (stereo not given) | -2 | -9 | 11 | 11 | -18 | x | x | x
COc1ccc(-c2cc3nc(C)n(N)c(=O)c3s2)cc1 | 65* | 69* | 39 | x | 58* | 66* | 48* | 68*
CS(=O)(=O)N(CC(=O)N1CCC(C(N)=O)CC1)Cc1ccc(Cl)c(Cl)c1 | -15 | -2 | 16 | 1 | -4 | x | x | x
CC1CCCCN1C(=O)CN1CCN(S(=O)(=O)c2ccc(Br)cc2Cl)CC1 (stereo not given) | 43* | 52* | -2 | x | 29 | 27 | x | 43*
CCCCN(C(=O)c1ccncc1)c1c(N)n(CCC)c(=O)[nH]c1=O | 13 | 1 | 12 | x | -7 | x | x | x
CC(C)N(Cc1ccccc1)C(=O)C1CCCN(c2ncnc3c2nc2n3CCCCC2)C1 (stereo not given) | 31 | 25 | 19 | -4 | 10 | x | x | x
Cc1cccc(NC(=O)C2CCCN2S(=O)(=O)c2ccc(Cl)cc2)n1 (stereo not given) | 3 | 16 | 18 | 20 | -1 | x | x | x
CC(C)(C)c1ccc(NC(=O)N2CCCN(c3ccc([N+](=O)[O-])cn3)CC2)cc1 | 43* | 61* | 28 | 37 | 43* | 50* | 42* | 57*
COc1ccc(/C=C(/C(=O)c2ccc(Cl)cc2Cl)n2cncn2)cc1 | 64* | 76* | 28 | -11 | 77* | 70* | 78* | 49*
